This is a sample that favours compounds with a hit; in the whole collection about 7.9% have one here.
SW480 rereplic: A quantitative high throughput screen for small molecules that induce DNA re-replication in SW480 colon adenocarcinoma cells; Potency, µM (highest dose often 46.1 µM), usual class: activators; AID 624297, 2012; SW480 DNA re-replication, Hoechst DNA content imaging, 48 h; actives 1.8% (n = 340,000); note: nearly all actives have a fitted effect of over 55% in size
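Image-based DNA-content assay: after two days of treatment, nuclei were labelled with the DNA dye Hoechst and imaged, and hits were compounds raising the count of nuclei showing high fluorescence intensity.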
MCF10A rereplic: A quantitative high throughput screen for small molecules that induce DNA re-replication in MCF 10a normal breast cells; actives 2.9% (n = 350,000); Potency, µM (highest dose often 46.1 µM), hits mostly activators; MCF 10A DNA re-replication, Hoechst nuclear intensity, 48 h; AID 624296, 2012; note: nearly all actives have a fitted effect of over 50% in size
KB-V1 MDR tox: qHTS assay for MDR1-selective chemotherapeutics: Primary screen using the drug-selected MDR subline cells KB-V1. KB-V1 MDR cells viability, CellTiter-Glo, 72 h. Potency, µM (doses to about 46.1 µM), actives largely listed as cytotoxic. actives 3.4% (n = 400,000); note: nearly all actives have a fitted effect of over 60% in size
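Following 72 h at 37 degrees C with compound, KB-V1 cell viability was read by CellTiter-Glo luminescence, medium being phenol-red-free DMEM plus 10% FBS; concentration-response parameters came from normalized, curve-fitted qHTS data.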
HT1080NT lethal: qHTS for induction of synthetic lethality in tumor cells producing 2HG: qHTS for the HT-1080-NT fibrosarcoma cell line; HT-1080-NT fibrosarcoma viability, CellTiter-Glo ATP luminescence, 48 h; Potency, µM (series often up to 46.1 µM), hits mostly cytotoxic; actives 1.6% (n = 360,000); AID 686970, 2013;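 note: NT is the 2HG producing partner of a matched IDH1 knockdown line; nearly all actives have a fitted effect of over 55% in size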
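HT-1080-NT fibrosarcoma cells (2HG-overproducing), 750 cells/well in RPMI with 5% FBS, dosed after 2 h and incubated 48 h at 37C. CellTiter-Glo luminescence normalized to DMSO and no-cell wells; concentration-response curves fitted and classed.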
KB-3-1 cytotox: qHTS assay for MDR1-selective chemotherapeutics: Primary screen using the parental adenocarcinoma cell KB-3-1; Potency, µM (doses to about 46.1 µM), actives largely listed as cytotoxic; KB-3-1 viability, CellTiter-Glo ATP luminescence, 72 h; actives 1.4% (n = 400,000); note: nearly all actives have a fitted effect of over 60% in size
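Cytotoxicity in the drug-sensitive parental line KB-3-1 was scored as loss of CellTiter-Glo luminescence following 72 h incubation with compound. Values come from curve fitting of normalized concentration-response data.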
HT1080 IDH1KD tx: qHTS for induction of synthetic lethality in tumor cells producing 2HG: qHTS for the HT-1080-IDH1KD cell line; Potency, µM (highest dose often 46.1 µM), actives largely listed as cytotoxic; actives 2% (n = 360,000); HT-1080 IDH1 knockdown viability, ATP luminescence, 48 h
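IDH1KD HT-1080 cells, 750/well, RPMI + 5% FBS; compound pinned after 2 h settling; 48 h, 37 °C; CellTiter-Glo luminescence; % activity normalised to DMSO and no-cell wells; curves fitted, classed by r2 and efficacy.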
Numbers stand for hits; i = inactive; ? = inconclusive; nt = no result given; ! = not active in a repeat; [ ] = dose if it differs, or a comment. Calls come from the whole dose curve; as a rule, active = well fitted curve in the direction sought with a large enough effect; inconclusive = small, poorly fitted or top-dose-only effect, or another doubt; inactive = no such curve, though single readings can be large; an effect the other way counts as inactive or inconclusive.

SMILES	SW480 rereplic	MCF10A rereplic	KB-V1 MDR tox	HT1080NT lethal	KB-3-1 cytotox	HT1080 IDH1KD tx
CCn1nc(C)c2c(-c3ccccc3)cc(=O)n(C(C)C(=O)NCCC(C)C)c21 (stereo unspecified)	nt	nt	i	nt	i	nt
COc1ccccc1C(CC(=O)Nc1ccccc1C)c1ccc(OC(C)C)cc1 (stereo unspecified)	i	i	i	i	i	i
Cc1ccc(C)c(NC(=O)CN(C)C(=O)CSCc2c(C)noc2C)c1	i	i	i	i	i	i
COc1ccc(-n2c(C)nc(=O)c(-c3ccccc3)c2C)cc1	i	i	i	i	?	i
NC(=O)c1ccccc1NC(=O)/C=C/c1ccc(Cl)cc1	i	i	15µM	?	i	?
COc1ccc(C(=O)/C=C/c2ccc(OCc3ccccc3)cc2)cc1CSCC(=O)O	?	23µM	i	?	i	?
CNC(=O)c1cnc(-c2ccccc2)nc1-c1ccccc1	i	i	i	i	i	i
CCOC(=O)Cc1csc(NC(=O)CSc2nnc(-c3ccc(NS(=O)(=O)CC)cc3)o2)n1	i	i	i	i	i	i
COc1ccc2nc(NC(=O)c3cccc(OCc4c(C)noc4C)c3)sc2c1	?	i	3.7µM	?	18µM	?
COC(=O)c1cc(C(=O)OCC(=O)NCc2cccs2)cc([N+](=O)[O-])c1	i	i	i	i	i	i
CCOc1ccc(-c2nnc3n2N=C(c2ccc(OC)cc2)CS3)cc1	i	i	i	i	i	i
O=C(Nc1ccc(F)cc1)c1ccccc1Oc1ccc(C(F)(F)F)cc1[N+](=O)[O-]	nt	?	16.4µM	?	i	?
CCCCCCCC1CC(/C(C)=N/NC(N)=O)OC1=O (stereo unspecified)	i	?	i	i	i	i
CCOC(=O)c1c(NS(=O)(=O)c2ccc(Br)cc2)sc2c1CCC2	i	?	i	i	i	i
CC(C)C[C@@H](N)C(=O)O	i	i	nt	nt	nt	nt
CCOc1ccc(C2C=C(c3ccc(C)cc3)Nc3nnnn32)cc1 (stereo unspecified)	i	?	?	?	?	13µM
O=C(c1ccc(O)c(Br)c1)c1cc(Br)ccc1O	i	?	i	5.8µM	i	?
COc1ccc(C(=O)Nc2ccnn2C2CCN(Cc3ccc4nonc4c3)CC2)cc1	i	?	i	i	i	i
O=C(C1CCC1)N(CCc1ccccc1)Cc1nc2ccccc2c(=O)[nH]1	i[9.22 µM]	i	i	i	i	i
Cc1cc(NC(=O)c2cccc(S(=O)(=O)N3CCCCCC3)c2)n(-c2ccccn2)n1	i	i	?	i	i	i
COc1ccc2[nH]c(C)c(CCNC(=S)Nc3cccc(C)c3)c2c1	?	i	i	i	i	i
CC1=CS/C(=C(/C#N)C(=O)NCc2ccco2)N1c1ccccc1	i	i	i	i	i	i
O=[N+]([O-])c1ccc(N2CCN(c3ccccc3F)CC2)c(S(=O)(=O)N2CCOCC2)c1	i	i	7.31µM	i	i	i
Cc1ccc2nc(NCc3ccccc3)c(C#N)cc2c1	?	15µM	i	i	i	i
O=CC1=C(c2ccccc2)Oc2ccccc2O1	?	?	?	?	?	16.4µM
CC(C)Oc1ccc(CN2CCC2(C)C(=O)Nc2ccc3c(c2)OCO3)cc1 (stereo unspecified)	nt	nt	18.4µM	i	?	i
COc1cc(NC(=O)N2CCNC2=O)cc(C(=O)Nc2cccc(C(F)(F)F)c2)c1	5.2µM	2.1µM	i	4.6µM	10µM	5.8µM
Cc1cccc2c1-c1sc(C(=O)NCCCN3CCCC(C)C3)cc1CO2 (stereo unspecified)	18µM	23µM	i	21µM	i	21µM
